Source: PubChem (several laboratories)
A selection: hits, their analogues and other compounds. The true share with any hit is near 4.2%.
tim10-1 inh: inhibits growth of tim10-1 mutant yeast. S. cerevisiae tim10-1 ts strain growth, BacTiter-Glo, 24 h. inhibition, % at 20 µM. 2.2% of 330,000 active. AID 463190;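 active = inhibition of at least 40%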;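 also: mutant grown at 25 °C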
NALP1 inh: blocks the NALP1 inflammasome reconstituted in yeast | inhibition, % at 10 µM | S. cerevisiae NALP1/ASC/caspase-1 growth, X-gal OD620, 72 h | 0.61% of 280,000 active; in the data active = inhibition mostly above about 24%, no sharp cut-off; inactive = mostly below about 32%
tim23-1 inh: inhibits growth of tim23-1 mutant yeast. 1.3% of 330,000 active. S. cerevisiae tim23-1 growth, BacTiter-Glo luminescence, 24 h. inhibition, % at 20 µM;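 active = growth inhibition of the mutant yeast at or above 50%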;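 also: temperature-sensitive mutant grown at 25 °C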
PfHsp90 yeast 2: reduces growth (ATP signal) of yeast expressing P. falciparum Hsp90. S. cerevisiae expressing PfHsp90, BacTiter-Glo ATP, 48 h; yeast lacking PDR1 and PDR3 efflux regulators. inhibition, % at 9.4 µM. 0.32% of 310,000 active;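 active = every replicate shows inhibition above about 80%, whatever the replicate mean, limit read from the data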
TIM10 inh: TIM10 yeast growth inhibition. S. cerevisiae TIM10 strain growth, BacTiter-Glo luminescence, 24 h. inhibition, % at 10 µM. 1.4% of 330,000 active. AID 463195;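 active = inhibition of 40% or more at the single tested concentration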;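 also: wild-type TIM10 isogenic control strain grown at permissive 25 °C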
NALP3 yeast inh: NALP3 inhibition in yeast; Yeast reconstituted NLRP3/ASC/caspase-1, beta-gal luminescence, 24 h; inhibition, % at 10 µM; 0.39% of 330,000 active;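 active = inhibition of 50% or more; inactive = inhibition below 50%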
tim10-1 confirm: confirmation of tim10-1 mutant yeast growth inhibitors. shares compounds with tim10-1 inh. S. cerevisiae tim10-1 ts strain growth, BacTiter-Glo, 24 h. inhibition, % at 20 µM. 56% of 7,400 active;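 active = inhibition of yeast growth at or above a set limit in either of two repeat tests at 20 µM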;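 also: tim10-1 mutant grown at permissive 25 °C to find synthetic lethal compounds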
TIM10 conf: confirmation of TIM10 yeast growth inhibitors; shares compounds with TIM10 inh; S. cerevisiae tim10 strain growth, BacTiter-Glo luminescence, 24 h; inhibition, % at 10 µM; 63% of 4,600 active;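 active = inhibition of yeast growth at or above a set limit in either of two replicates at 10 µM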; also: this counterscreen used the strain with wild-type TIM10
tim23-1 confirm: tim23-1 yeast growth inhibition, confirmed; S. cerevisiae tim23-1 growth, BacTiter-Glo luminescence, 24 h; shares compounds with tim23-1 inh; inhibition, % at 20 µM; 83% of 4,400 active;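 active = inhibition above about 39% in either of two replicate wells at 20 µM, limit read from the data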;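 also: temperature-sensitive tim23-1 mutant grown at 25 °C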
Hits are given with their value; . = inactive; / = no result shown.

SMILES	tim10-1 inh	NALP1 inh	tim23-1 inh	PfHsp90 yeast 2	TIM10 inh	NALP3 yeast inh	tim10-1 confirm	tim23-1 confirm	others
CCN(CC)c1ccc(/C=N/NC(=O)c2nnn(-c3nonc3N)c2C(C)C)c(O)c1	72	.	62	.	60	.	.	61	TIM10 conf=66
CCOc1ccccc1NC(=O)C(NC(=O)C1CCC(C)CC1)C(C)C (centres undefined)	.	.	.	.	.	.	/	/
CS/C(N)=N/N=C/c1cc(Br)cc(Br)c1O	47	.	76	.	71	.	61	79	TIM10 conf=61
CC1CCCCC1NC(=O)c1cc(S(=O)(=O)N2CCOCC2)ccc1Cl (centres undefined)	.	/	.	/	.	.	/	/
O=C(/C(N=Nc1cccc([N+](=O)[O-])c1)=C(/O)c1ccc(Br)cc1)C(F)(F)F	62	.	62	/	.	.	62	73
O=C(Nc1ccc2c(c1)OCO2)c1ccc2c(c1)OCO2	.	.	.	.	.	.	/	/
Cc1ccc(-c2nc(N/N=C/c3ccncc3)c3ccccc3n2)cc1	74	.	76	.	60	.	69	81	TIM10 conf=60
O=C(COc1ccc(C(=O)O)cc1)Nc1cccc(C(F)(F)F)c1	.	.	.	/	.	.	/	/
Cc1ccc(-c2cc(C(=O)O)n[nH]2)s1	.	.	.	.	.	.	/	/
CCn1cc(CNC(=O)CCc2nnc(CCC3CCCCC3)o2)cn1	.	.	.	.	.	.	/	/
Cc1cccc(N(Cc2ccccc2)C(=O)c2ccccc2S(C)(=O)=O)c1	.	.	.	.	.	.	/	/
O=C1NCC(c2ccccc2)C1C(=O)N/N=C\c1ccc(-c2ccc(Cl)c(Cl)c2)o1 (centres undefined)	.	.	.	.	.	.	/	/
N/C(=N\OC(=O)c1ccc(Cl)cc1Cl)c1ccccn1	41	.	76	.	72	.	.	70	TIM10 conf=75
Cc1ccc2c(c1)-c1ncc(C(=O)c3cc(Br)ccc3O)cc1CO2	.	.	.	/	.	.	/	/
Cc1cc(SCC(=O)Nc2cccnc2Cl)nc2ccccc12	.	.	.	.	.	.	/	/
CC(C)N(CCC(=O)c1ccc2ccccc2c1)Cc1ccccc1	92	/	58	114	.	.	92	86
COC(=O)c1cccc(NC(=O)CCN2C(=O)C3CC=CCC3C2=O)c1 (centres undefined)	.	/	.	.	.	.	/	/
CC(C)N(Cc1ccccc1)C(=O)CN1C(=O)NC2(CCCC2)C1=O	.	/	.	.	.	.	/	/
O=C(O)/C(=C\c1ccccc1OC(F)F)Sc1nnc(-c2ccc(F)cc2)o1	71	.	70	.	59	.	75	71	TIM10 conf=68
CC(=O)C(=Cc1cn(-c2ccccc2)nc1-c1ccccc1)C(C)=O	67	.	82	.	57	.	68	83	TIM10 conf=53
O=C(Cc1ccc(F)cc1)N/N=C/c1ccccn1	.	.	.	.	.	.	/	/
CC(=O)C[C@H](O)CC(=O)[C@H]1OC(=O)[C@@H](C)CCCCc2ccccc21	.	/	.	.	.	.	/	/
O=C(CC1Nc2ccccc2NC1=O)Nc1cc(Cl)cc(Cl)c1 (centres undefined)	79	.	64	/	41	.	.	.	TIM10 conf=.
O=C(Nc1ccc(O)cc1)c1ccccc1OCc1ccccc1	45	.	53	.	.	.	.	53
CCc1ccccc1-n1ncc(C(=O)Nc2ccccc2OC)c1C	.	.	.	.	.	.	/	/
COc1ccc2c(c1)CC/C2=N\OC(=O)c1ccccc1C	43	.	70	.	73	.	.	75	TIM10 conf=87
Cc1[nH]nc2c1C(c1ccc(-c3ccccc3C#N)o1)C(C#N)=C(N)O2 (centres undefined)	56	.	86	.	.	.	55	68
O=C(Nc1cccc(S(=O)(=O)N2CCCCC2)c1)c1ccc(N2CCCC2=O)cc1	.	/	.	.	.	.	/	/
CCCCc1ccc(NC(=S)Nc2cccnc2)cc1	.	.	.	.	.	.	/	/
CCCN1C(=O)SC(CC(=O)Nc2ccc(C)cc2)C1=O (centres undefined)	.	.	.	.	.	.	/	/
